Experimental data as given in PubChem BioAssay (Tox21).
The source made the active and inactive calls. Calls follow the shape of the dose curve; as a rule, active = well fitted curve in the direction sought with a large enough effect in the repeat runs; inconclusive = weak or mixed curves; inactive = flat fitted curve, though single readings scatter.

Assay: qHTS assay to test for compound auto fluorescence at 535 nm (green) in HepG2 cell free culture (AID 720686)
Conditions: Cell-free medium, green autofluorescence 485/535 nm; series mostly up to 91.3 µM
Excerpt: U.S. Tox21 Program National Center for Advancing Translational Sciences [NCATS] NIH Chemical Genomics Center [NCGC] U.S. Environmental Protection Agency [EPA] National Institutes of Environmental Health Sciences [NIEHS] National Toxicology Program [NTP] U.S. Food and Drug Administration [FDA] Tox21 Assay Overview: Compound auto fluorescence often interferes with screening of the compound library against various biological targets and signaling pathways. Some of these compounds may have fluorophoric properties. Such properties may interfere with the assay outputs resulting in false positives and/or negatives. To decrease such complications and ensure the compound activities are relevant in terms of biological response, the Tox21 10K compound library was screened for auto fluorescence. From the fluorophores used as reporter signals in our screening assays, the auto fluorescence equivalencies of compounds against three fluorophores have been evaluated: Triamterene, Fluorescein and Rose Bengal sodium for blue, green and red fluorescence, respectively. The fluorescence intensities were measured using Excitation/Emission wavelengths at 405/460nm, 485/535nm and 540/590nm for blue, green and red labels, respectively. This assay includes the green fluorescence data.
Tox21 Assay Protocol Summary: 5 uL of culture medium (MEM containing 10% FBS) per well was dispensed into black wall/clear bottom 1536-well plates using a Multidrop Combi Dispenser (ThermoFisher Scientific, Waltham, MA). After 23 nL compound or DMSO vehicle was transferred into assay plate by a pintool work station (Kalypsys, San Diego, CA), fluorescence intensities in the assay plates were measured by an Envision (PerkinElmer, Shelton, CT) plate reader using three labels for measuring blue, green and red fluorescence at […] 460, 535 and 590nm respectively.
% is scaled to controls: 0 for no effect and ±100 for the full control effect.

SMILES | outcome | fluorescence, % of fluorescein control
COc1ccc(C(=O)c2ccc(C)cc2)c(O)c1 | inactive | –
CCN(CCCCOC(=O)c1ccc(OC)c(OC)c1)C(C)Cc1ccc(OC)cc1 (stereo not given) | – | 0.0076% [at 18.6 µM] (inactive)
CCCC(=O)OCCC(C)C | inactive | –
OCC(O)c1ccccc1 (stereo not given) | inactive | –
CC(C)(O)C(=O)O | inactive | –
c1ccc(-c2ccc(-c3ccccc3)cc2)cc1 | – | -0.0394% [at 18.6 µM] (inactive)
O=C(O)c1cc(C(=O)O)c(C(=O)O)cc1C(=O)O | inactive | –
COc1ccc(/C=C/c2cc(OC)cc(=O)o2)cc1 | inactive | –
C1=COCCC1 | inactive | –
Nc1ccc(C(=O)Oc2ccccc2)c(O)c1 | inactive | –
COc1cc(CNC(=O)CCCC/C=C/C(C)C)ccc1O | inactive | –
CCc1c(C)[nH]c2c1C(=O)C(CN1CCOCC1)CC2 (stereo not given) | – | 0.0022% [at 18.6 µM] (inactive)
O=C(O)CNc1ccccc1 | inactive | –
C=CC(=O)OCCCCCCCCCC | inactive | –
O=C1c2ccccc2C(=O)C1c1ccc2cc(S(=O)(=O)O)cc(S(=O)(=O)O)c2n1 | inactive | –
O=[N+]([O-])c1cccc(I)c1 | inactive | –
COC(=O)/C=C/C(C)=C\C=C\C(C)=C\C=C\C=C(C)\C=C\C=C(C)\C=C\C(=O)O | inactive | –
O=C(Cl)c1ccc(F)c(Cl)c1 | inactive | –
Cc1cc(C)n(CO)n1 | inactive | –
c1ccc(CCNc2nc(-c3ccccc3)cs2)cc1 | inactive | –

SMILES | outcome | fluorescence, % of fluorescein control
Clc1ccccc1-c1nc(-c2ccncc2)no1 | inactive | –
CC1=C(C)C(=O)C(CCCCC#CCCCC#CCO)=C(C)C1=O | inactive | –
O=c1[nH][nH]c2ccccc12 | inactive | –
Cc1c(Cl)cccc1Nc1ccccc1C(=O)O | inactive | –
FC1(F)C(F)(F)C(F)(F)C2(F)C(F)(C1(F)F)C(F)(F)C(F)(F)C1(F)C(F)(F)C(F)(F)C(F)(F)C(F)(F)C12F (stereo not given) | inactive | –
O=C(O)c1cc(C(=O)O)cc([N+](=O)[O-])c1 | inactive | –
NC(=O)c1ccccc1 | inactive | –
CCCC1CCCC(=O)O1 (stereo not given) | inactive | –
CO[C@@H]1[C@@H](O[C@@H]2O[C@H](C)[C@@H](O[C@H]3C[C@@](C)(O)[C@@H](O)[C@H](C)O3)[C@H](N(C)C)[C@H]2O)[C@@H](CC=O)C[C@@H](C)[C@@H](O[C@@H]2CC[C@H](N(C)C)[C@@H](C)O2)/C=C/C=C/C[C@@H](C)OC(=O)C[C@H]1OC(C)=O | inactive | –
CCCCCCCCCCCCSCCOCCO | inactive | –
C=CC(C)CCC=C(C)C (stereo not given) | inactive | –
CCCCCCCCCCCCCCCCCCCl | – | 0.0829% [at 3.72 µM] (inactive)
Oc1ccc(CCNCCCCCCNCCc2ccccc2)cc1O | inactive | –
C=CCCC | inactive | –
CCC[Si](OC)(OC)OC | inactive | –
CCn1nc(Cc2ccccc2)cc1C1CCN(C[C@H]2C[C@H](N(C)[C@@H](C(=O)O)C(C)C)C[C@@H]2c2cccc(F)c2)CC1 | inactive | –
CCc1ccc2c(c1)C(=O)c1ccccc1C2=O | inactive | –
O=C(O)c1ccccc1-n1cc(C(=O)O)c(=O)c2cc(Nc3c(F)cc(F)cc3Cl)c(Cl)cc21 | inactive | –
CC(C)=CCC/C(C)=C/C=N/O | inactive | –
CC(=O)Nc1ccccc1O | inactive | –
